Where “and” joins values, the source holds several entries; their conditions need not be identical. Equal entries are not always repeated. The source holds several records for some structures; these can differ, active in one and inactive in another. Calls of active or inactive are those of the source. The calls were made as follows: active = hit-call score of the fitted dose curve at least 0.9, where 1 is the maximum; inactive = score below 0.9.
Key:
[1] = target: Nuclear respiratory factor 1 (Homo sapiens) (UniProt Q16656); assay: ATG_NRF1_CIS: Attagene CIS-FACTORIAL HepG2 Assay for human Nuclear Respiratory Factor 1 (NRF1) Orphan Gene (AID 2282987); conditions: HepG2 NRF1 cis-element reporter, Attagene multiplex; actives raise or lower the signal
Nuclear respiratory factor 1 (Homo sapiens), sequence (Q16656 whole entry, looked up): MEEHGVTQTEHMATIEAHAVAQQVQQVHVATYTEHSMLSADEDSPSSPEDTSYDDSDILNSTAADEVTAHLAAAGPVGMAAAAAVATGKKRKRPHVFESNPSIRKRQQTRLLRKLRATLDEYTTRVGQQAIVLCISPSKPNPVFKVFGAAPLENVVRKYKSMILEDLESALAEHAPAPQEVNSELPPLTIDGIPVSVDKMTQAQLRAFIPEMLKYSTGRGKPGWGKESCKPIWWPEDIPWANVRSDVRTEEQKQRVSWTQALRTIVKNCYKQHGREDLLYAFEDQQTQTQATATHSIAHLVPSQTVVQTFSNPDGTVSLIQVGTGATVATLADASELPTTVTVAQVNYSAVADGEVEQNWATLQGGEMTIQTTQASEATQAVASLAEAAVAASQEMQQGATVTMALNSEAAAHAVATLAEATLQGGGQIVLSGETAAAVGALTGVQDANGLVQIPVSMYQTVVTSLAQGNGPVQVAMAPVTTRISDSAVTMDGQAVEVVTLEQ
In short: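 HepG2 cells transiently transfected with multiple cis-regulated reporter units, exposed 24 h. Reporter mRNAs measured by RT-PCR, fluorescent labelling, HpaI digestion and capillary electrophoresis; bidirectional fitting against DMSO.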

[2] = target: Myc proto-oncogene protein (Homo sapiens) (UniProt P01106); assay: ATG_Myc_CIS: Attagene CIS-FACTORIAL HepG2 Assay for human Myelocytomatosis (Myc) Proto-Oncogene Transcription Factor (AID 2282990); conditions: HepG2, Attagene cis-reporter transcription factor activity; actives raise or lower the signal
Myc proto-oncogene protein (Homo sapiens), sequence (P01106 whole entry, looked up): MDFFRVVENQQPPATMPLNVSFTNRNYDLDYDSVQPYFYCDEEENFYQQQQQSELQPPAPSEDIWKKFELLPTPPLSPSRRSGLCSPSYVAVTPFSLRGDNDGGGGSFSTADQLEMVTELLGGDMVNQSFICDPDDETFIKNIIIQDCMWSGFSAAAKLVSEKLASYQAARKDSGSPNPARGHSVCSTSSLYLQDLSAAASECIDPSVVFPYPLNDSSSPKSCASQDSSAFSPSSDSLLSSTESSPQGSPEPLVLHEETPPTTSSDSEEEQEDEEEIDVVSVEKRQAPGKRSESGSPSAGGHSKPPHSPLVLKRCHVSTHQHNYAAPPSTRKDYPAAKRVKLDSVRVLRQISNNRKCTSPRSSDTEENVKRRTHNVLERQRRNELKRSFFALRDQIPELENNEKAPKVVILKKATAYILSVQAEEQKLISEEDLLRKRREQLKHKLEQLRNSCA
In short: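 Cells of the HepG2 human liver line bear multiple cis-driven reporter transcription units. Reporter mRNA after 24 h exposure is reverse-transcribed, amplified, labelled and resolved by capillary electrophoresis, with gain- or loss-of-signal fitting relative to DMSO.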

[3] = ATG_NF_kB_CIS: Attagene CIS-FACTORIAL HepG2 Assay for human Nuclear Factor Kappa B (NF-kB) (AID 2282991); conditions: HepG2 Attagene cis-factorial NF-kB reporter mRNA; actives raise or lower the signal
In short: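 HepG2 cells transfected with cis-promoter-driven reporter units, so endogenous transcription factor activity is measured. Reporter mRNA quantified 24 h after dosing by RT-PCR and capillary electrophoresis, with bidirectional fitting against DMSO.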

[4] = ATG_NRF2_ARE_CIS: Attagene CIS-FACTORIAL HepG2 Assay for human Nuclear Factor Erythroid 2 Related Factor 2 (NFR2) response to Antioxidant Response Elements (ARE) (AID 2282992); conditions: HepG2 Attagene ARE/NRF2 reporter, transcription factor activity; actives raise or lower the signal;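 as to AC50: reporter mRNA level measured by RT-PCR and capillary electrophoresis fluorescence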
In short: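 Fluorescence intensity of reporter-specific cDNA fragments, separated by capillary electrophoresis, reflects mRNA induction in transfected HepG2 cells at 24 h. Activity is fitted bidirectionally, DMSO serving as baseline.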

[5] = ATG_Oct_MLP_CIS: Attagene CIS-FACTORIAL HepG2 Assay for human Octamer-Binding Transcription Factor (Oct) (AID 2282993); conditions: HepG2 Attagene cis-factorial Oct reporter, mRNA; actives raise or lower the signal
In short: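 Multiplexed cis-reporter assay in human liver HepG2 cells, 24 h incubation. Reporter RNA amplified and labelled, then resolved by capillary electrophoresis; DMSO serves as negative control and baseline.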

[6] = target: Cellular tumor antigen p53 (Homo sapiens) (UniProt P04637); assay: ATG_p53_CIS: Attagene CIS-FACTORIAL HepG2 Assay for human p53 Transcription Factor (AID 2282994); conditions: HepG2 p53 cis-element reporter, Attagene mRNA; actives raise or lower the signal
Cellular tumor antigen p53 (Homo sapiens), sequence (P04637 whole entry, looked up): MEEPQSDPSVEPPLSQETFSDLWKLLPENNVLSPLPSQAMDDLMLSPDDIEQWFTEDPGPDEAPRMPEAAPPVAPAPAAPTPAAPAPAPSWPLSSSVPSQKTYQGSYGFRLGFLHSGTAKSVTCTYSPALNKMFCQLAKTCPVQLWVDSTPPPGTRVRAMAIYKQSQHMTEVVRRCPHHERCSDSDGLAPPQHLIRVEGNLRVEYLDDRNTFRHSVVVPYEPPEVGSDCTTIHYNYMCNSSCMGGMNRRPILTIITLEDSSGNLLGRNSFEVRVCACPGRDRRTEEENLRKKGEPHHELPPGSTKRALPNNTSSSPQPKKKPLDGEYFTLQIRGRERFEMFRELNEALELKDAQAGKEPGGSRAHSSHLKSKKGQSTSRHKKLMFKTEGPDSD
In short: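 Transiently transfected HepG2 (multiple cis reporter transcription units); exposure 24 h; reporter RNA via RT-PCR, 6-FAM extension, 2 h HpaI digest at 37 C, CE detection; DMSO baseline.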

[7] = BSK_3C_TissueFactor: BioMAP Diversity Plus: 3C Assay for Tissue Factor Biomarker Activity (AID 2282997); conditions: BioMAP 3C HUVEC, tissue factor biomarker readout; actives raise or lower the signal
In short: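 In this endothelial system, HUVEC are treated for 24 h and Tissue Factor is assessed by ELISA, normalised to DMSO.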

[8] = BSK_3C_uPAR: BioMAP Diversity Plus: 3C Assay for Urokinase-type plasminogen activator receptor (uPAR) Biomarker Activity (AID 2282998); conditions: BioMAP 3C HUVEC, uPAR biomarker ELISA; actives raise or lower the signal
In short: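 Dose primary human umbilical vein endothelial cells, incubate 24 h, measure cell-surface uPAR by ELISA, then fit the signal in both directions against the DMSO negative control.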

[9] = BSK_3C_VCAM1: BioMAP Diversity Plus: 3C Assay for Vascular cell adhesion molecule 1 (VCAM1) Biomarker Activity (AID 2282999); conditions: BioMAP 3C HUVEC, VCAM1 ELISA, cytokine-stimulated; actives raise or lower the signal
In short: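 Activity fitted in both directions relative to DMSO, with ELISA measurement of the surface marker on primary HUVEC (3C) at 24 h post-treatment; parallel SRB staining (0.1% SRB, TCA-fixed, 560 nm) flagged overt cytotoxicity.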

Measured: AC50

O=S(=O)(O)c1ccc2ccccc2c1
not listed: [7] | [8] | [9]
inactive: all other assays above

CCCCCC=O
inactive: [1] | [2] | [4] | [6]

Nc1cc(Cl)c(N)c(Cl)c1
active: [4] 9.89 µM
inactive: [1] | [2] | [6]

C=C(C)C(=O)OCC(F)(F)C(F)(F)C(F)(F)F
not listed: [5]
inactive: all other assays above

FC(F)(F)C(F)(F)C(F)(F)C(F)(F)C(F)(F)CCI
active: [4] 88.9 µM
inactive: all other assays above

FC(F)(F)C(F)(F)CNCC(F)(F)C(F)(F)F
not listed: [5]
inactive: all other assays above

O=C(Cl)C(F)(F)C(F)(F)C(F)(F)C(F)(F)C(F)(F)C(F)(F)C(F)(F)C(F)(F)F
active: [4] 15.8 µM | [6] 54.3 µM | [7] 53.4 µM | [8] 30 µM and 46 µM
inactive: [1] | [2] | [3] | [7] | [8] | [9]

CCO[Si](CCC(F)(F)C(F)(F)C(F)(F)C(F)(F)C(F)(F)C(F)(F)F)(OCC)OCC
inactive: all assays above

c1ccc(B(c2ccccc2)c2ccccc2)cc1
active: [4] 33.9 µM
inactive: [1] | [2] | [3] | [6]

C=C(C)C(=O)OCCC(F)(F)C(F)(F)C(F)(F)C(F)(F)C(F)(C(F)(F)F)C(F)(F)F
inactive: all assays above

CC(CCl)OP(=O)(OC(C)CCl)OC(C)CCl (configuration not stated)
inactive: all assays above

O=P(O)(O)OCCC(F)(F)C(F)(F)C(F)(F)C(F)(F)C(F)(F)C(F)(F)F
inactive: all assays above

CS(C)(=O)=O
active: [4] 27.5 µM
inactive: all other assays above

O=C(O)C(F)(F)C(F)(F)F
inactive: all assays above

C=CC(F)(F)C(F)(F)C(F)(F)C(F)(F)C(F)(F)C(F)(F)C(F)(F)C(F)(F)C=C
not listed: [5]
inactive: all other assays above

CC(C)(C)C(=O)CC(=O)C(F)(F)C(F)(F)C(F)(F)F
inactive: all assays above

O=C(O)C(F)(OC(F)(F)C(F)(OC(F)(F)C(F)(OC(F)(F)C(F)(F)C(F)(F)F)C(F)(F)F)C(F)(F)F)C(F)(F)F (configuration not stated)
inactive: all assays above

O=S(=O)(OCCOC(F)(F)F)C(F)(F)F
not listed: [5]
inactive: all other assays above

CCCCCCOC(=O)c1ccccc1
not listed: [7] | [8] | [9]
inactive: all other assays above

CCCCCCS
inactive: [1] | [2] | [3] | [4] | [6]

O=C(OCCOCCOCCOC(=O)c1ccccc1)c1ccccc1
inactive: [1] | [2] | [3] | [4] | [6]

OCC(F)(F)C(F)(F)C(F)(F)C(F)(F)C(F)(F)C(F)F
inactive: all assays above

CC/C=C\CCOC(=O)c1ccccc1
not listed: [7] | [8] | [9]
inactive: all other assays above

CCCCCCCCC(F)(F)C(F)(F)C(F)(F)C(F)(F)C(F)(F)C(F)(F)F
active: [5] 89.3 µM
inactive: all other assays above

Nc1ccc([N+](=O)[O-])cc1O
active: [4] 16.1 µM | [7] 20 µM
not listed: [5]
inactive: all other assays above

CCCCC(CC)COP(=O)(O)OCC(CC)CCCC (configuration not stated)
active: [4] 26.6 µM
not listed: [3] | [6]
inactive: all other assays above

— PubChem BioAssay (EPA / NIEHS)
